Measured values: PubChem BioAssay (NCATS)
Unmarked numbers belong to inactive results. The rule behind the calls is not given here.

system: HIV-1 nucleocapsid protein NCp7 (binding to TG oligonucleotide); experiment: HIV Nucleocapsid (AID 346); conditions: HIV-1 NC / fluorescein-TGTGTGTG probe, fluorescence polarization;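 note: potency is for inhibitors that block NC binding and lower polarization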
Summary of the method: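 Fluorescence polarization readout: labelled TG4xF oligo (10 nM) with 100 nM nucleocapsid protein, high-salt (250mM NaCl) Hepes pH 7.5 buffer containing zinc and fresh reducing agents. Compounds added by pin tool; incubation 1 hr, room temperature.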
Potency is the fitted concentration of half-maximal effect.

Structure (SMILES)	Potency [µM]
COc1cccc(Nc2ncc3nc(C)c(=O)n(C4CC4)c3n2)c1	> 20
N#CCCn1c(=O)c(-c2ccccc2)nc2cnc(N3CCOCC3)nc21	> 20
O=C(c1cccc(F)c1)N1CCC[C@@]2(CCN(Cc3nccs3)C2)C1	> 20
O=c1c(CCc2ccccc2)nc2cnc(N3CCNCC3)nc2n1Cc1cccs1	> 20
COc1ccc(C(=O)N2CCC3(CCN(C(=O)Nc4cccc(C#N)c4)CC3)CC2)cc1	> 20
CCNc1ncc2nc(CCc3ccccc3)c(=O)n(CCOC)c2n1	> 20
O=C(c1csnn1)N1CCC2(CC1)CN(c1ccccc1)C2	> 20
O=c1c(-c2cc(F)cc(F)c2)nc2cncnc2n1-c1ccccc1	> 20
COc1ccc(CNc2ncncc2-c2ccc(N(C)C)cc2)c(OC)c1	> 20
COCCn1c(=O)c(C)nc2cnc(Oc3cccc(Cl)c3)nc21	> 4
Cc1cnc(CNc2nc(-c3ccccc3Cl)nc3ccccc23)cn1	> 20
O=c1c(-c2cc(F)cc(F)c2)nc2cnc(N3CCOCC3)nc2n1Cc1ccc(F)cc1	> 20
COc1ccccc1CN1CCC2(CC1)CCN(C(=O)c1c(C)noc1C)CC2	> 20
Cc1cccc(CNc2ncncc2-c2ccccc2C)c1	> 20
CN(C)C(=O)c1ccc(-c2cc(NCc3cccs3)ncn2)cc1	> 20
COc1ncc2nc(-c3ccc(Cl)cc3)c(=O)n(-c3ccccc3)c2n1	> 20
FC(F)(F)c1ccccc1-c1nc(NCc2cccs2)c2ccccc2n1	> 20
COc1cccc(-c2nc(Nc3ccncc3)c3ccccc3n2)c1	> 20
O=C(c1ccncc1)N1CCC2(CC1)CCN(c1ncccn1)CC2	> 20
COC(=O)N1CCC[C@@]2(CCN(Cc3nccs3)C2)C1	> 20

Structure (SMILES)	Potency [µM]
CS(=O)(=O)N1CCC2(CCN(Cc3ccncc3)CC2)CC1	> 4
CN(C)C(=O)c1ccc(-c2nc(Nc3ccccc3)c3ccccc3n2)cc1	> 20
COc1ccccc1-c1cncnc1N1CCN(C)CC1	> 20
O=S(=O)(c1ccccc1)N1CCC[C@@]2(CCN(c3ncccn3)C2)C1	> 20
Cn1cccc1C(=O)N1CCC[C@@]2(CCN(c3ncccn3)C2)C1	> 20
COCC(=O)N1CCC[C@@]2(CCN(c3ccccc3)C2)C1	> 20
N#CCCn1c(=O)cnc2cnc(Oc3ccccc3)nc21	> 20
CC(C)NC(=O)N1CCC2(CC1)CCN(C(=O)c1ccncc1)CC2	> 20
O=S(=O)(c1ccccc1)N1CCC2(CCN(Cc3ccccc3)CC2)CC1	> 20
O=C(Nc1cccc(F)c1)N1CCC2(CC1)CCN(C(=O)c1cccc(F)c1)CC2	> 20
O=C(c1ccco1)N1CCC[C@@]2(CCN(c3ncccn3)C2)C1	> 20
CN1CCN(c2ncnc3ccc(-c4cccnc4)cc23)CC1	> 20
CNc1ncncc1-c1c(C)noc1C	> 20
Cc1ccccc1-c1cncnc1NC1CCNCC1	> 20
CCNc1ncc2nc(-c3cccc(C#N)c3)c(=O)n(C)c2n1	> 20
COCCn1c(=O)c(-c2ccc(OC)cc2)nc2cnc(OC)nc21	> 20
COc1ccc(CNc2ccnc(-c3ccc4c(c3)OCO4)n2)c(OC)c1	> 20
COc1ncc2nc(-c3cccs3)c(=O)n(Cc3ccc(F)cc3)c2n1	> 20
COc1ccccc1CCn1c(=O)c(-c2cccc(F)c2)nc2cncnc21	> 20
COc1ccc(Oc2ncc3nc(-c4cccs4)c(=O)n(-c4ccccc4)c3n2)cc1	> 20
